Experimental data from PubChem BioAssay (EPA / NIEHS).
Records with an inconclusive call do not appear. Active and inactive are the calls of the source. How the source made its calls: active means hit-call score of the fitted dose curve at least 0.9, where 1 is the maximum; inconclusive means response in the unintended direction; inactive means score below 0.9.

Tests used:
[1] = target: Tyrosine-protein phosphatase non-receptor type 13 (Homo sapiens) (UniProt Q12923); test: NVS_ENZ_hPTPN13: NovaScreen (NVS) Enzymatic Assay for human Protein Tyrosine Phosphatase Non-receptor Type 13 (PTPN13) (AID 2283205)
Method in brief: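 Cell-free assay of recombinant human PTPN13 with a fluorescent substrate, product separated by electrophoretic mobility shift and read 0.5 h after dosing. Primary screen at 25 uM in duplicate, then concentration-response up to 50 uM. Loss of signal fitted against DMSO.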

[2] = target: human Protein Tyrosine Phosphatase Non-receptor Type 6 (PTPN6), PTPN6 (gene 5777) (UniProt P29350); test: NVS_ENZ_hPTPN6: NovaScreen (NVS) Enzymatic Assay for human Protein Tyrosine Phosphatase Non-receptor Type 6 (PTPN6) (AID 2283210)
human Protein Tyrosine Phosphatase Non-receptor Type 6 (PTPN6), PTPN6 (gene 5777), sequence (P29350 whole entry, looked up): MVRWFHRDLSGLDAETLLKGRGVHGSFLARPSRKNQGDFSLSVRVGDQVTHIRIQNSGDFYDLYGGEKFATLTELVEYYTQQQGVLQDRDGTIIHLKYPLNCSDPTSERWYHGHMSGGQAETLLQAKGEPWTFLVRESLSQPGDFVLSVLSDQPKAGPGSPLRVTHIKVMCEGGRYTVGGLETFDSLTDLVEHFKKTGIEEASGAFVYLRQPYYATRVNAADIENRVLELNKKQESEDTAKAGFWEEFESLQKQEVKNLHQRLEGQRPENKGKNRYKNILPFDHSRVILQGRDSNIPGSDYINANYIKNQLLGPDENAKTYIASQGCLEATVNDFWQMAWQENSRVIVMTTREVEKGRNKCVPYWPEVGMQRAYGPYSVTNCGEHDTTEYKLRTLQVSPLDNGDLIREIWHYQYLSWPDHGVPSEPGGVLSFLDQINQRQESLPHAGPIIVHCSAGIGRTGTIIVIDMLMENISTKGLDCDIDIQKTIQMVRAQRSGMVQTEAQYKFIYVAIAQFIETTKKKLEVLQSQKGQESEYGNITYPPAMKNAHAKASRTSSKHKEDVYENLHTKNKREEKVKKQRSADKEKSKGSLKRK
Method in brief: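 Cell-free assay with recombinant PTPN6 expressed in SF9 cells, fluorescent substrate, product separated from substrate by electrophoretic mobility shift; read 1.33 hours after dosing. Primary screen in duplicate at 25 uM, actives retested in concentration series; DMSO baseline.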

[3] = target: human Protein Tyrosine Phosphatase Non-receptor Type 9 (PTPN9), PTPN9 (gene 5780) (UniProt P43378); test: NVS_ENZ_hPTPN9: NovaScreen (NVS) Enzymatic Assay for human Protein Tyrosine Phosphatase Non-receptor Type 9 (PTPN9) (AID 2283209)
human Protein Tyrosine Phosphatase Non-receptor Type 9 (PTPN9), PTPN9 (gene 5780), sequence (P43378 whole entry, looked up): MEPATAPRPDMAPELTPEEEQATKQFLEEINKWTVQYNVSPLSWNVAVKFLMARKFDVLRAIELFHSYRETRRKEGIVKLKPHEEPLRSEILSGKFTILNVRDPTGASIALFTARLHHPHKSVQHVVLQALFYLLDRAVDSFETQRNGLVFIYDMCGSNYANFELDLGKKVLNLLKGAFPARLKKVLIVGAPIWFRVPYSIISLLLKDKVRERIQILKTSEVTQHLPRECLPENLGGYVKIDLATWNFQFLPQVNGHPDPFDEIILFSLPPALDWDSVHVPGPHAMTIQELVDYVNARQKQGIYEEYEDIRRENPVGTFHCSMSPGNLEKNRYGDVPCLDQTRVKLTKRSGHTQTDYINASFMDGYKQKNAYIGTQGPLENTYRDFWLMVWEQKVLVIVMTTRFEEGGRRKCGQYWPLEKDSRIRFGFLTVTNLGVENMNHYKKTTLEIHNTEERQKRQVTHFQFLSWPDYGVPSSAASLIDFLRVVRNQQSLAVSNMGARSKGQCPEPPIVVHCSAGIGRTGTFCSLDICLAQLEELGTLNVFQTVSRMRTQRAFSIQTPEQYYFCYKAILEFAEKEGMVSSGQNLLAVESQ
Method in brief: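 Sf9-expressed enzyme in a cell-free assay, fluorescence read 1.33 h after dosing with mobility-shift separation of substrate and product. Tested at 25 uM in duplicate, then up to 50 uM; signal loss versus DMSO.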

[4] = target: human Phosphatase and Tensin Homolog (PTEN), PTEN (gene 5728) (UniProt P60484); test: NVS_ENZ_hPTEN: NovaScreen (NVS) Enzymatic Assay for human Phosphatase and Tensin Homolog (PTEN) (AID 2283203)
Method in brief: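 Cell-free recombinant human PTEN with fluorescent substrate; product separated by electrophoretic mobility shift and read by fluorescence 1 h after dosing. Primary screen in duplicate at 25 uM, actives followed in concentration series versus DMSO.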

[5] = target: human Protein Tyrosine Phosphatase Non-receptor Type 2 (PTPN2), PTPN2 (gene 5771) (UniProt P17706); test: NVS_ENZ_hPTPN2: NovaScreen (NVS) Enzymatic Assay for human Protein Tyrosine Phosphatase Non-receptor Type 2 (PTPN2) (AID 2283207)
Method in brief: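 Cell-free recombinant enzyme with fluorescent substrate, product separated by electrophoretic mobility shift; read 1 h after dosing. Primary screen single concentration (25 uM) in duplicate; actives followed in concentration series; loss of signal versus DMSO.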

[6] = target: human Protein Tyrosine Phosphatase Non-receptor Type 4 (PTPN4), PTPN4 (gene 5775) (UniProt P29074); test: NVS_ENZ_hPTPN4: NovaScreen (NVS) Enzymatic Assay for human Protein Tyrosine Phosphatase Non-receptor Type 4 (PTPN4) (AID 2283208)
Method in brief: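 Cell-free assay of PTPN4 expressed in Sf9 cells, using a fluorescent substrate with product separated by mobility shift; read 1.33 h after dosing. Single-point screen at 25 uM, then concentration-response up to 50 uM. Loss of signal relative to DMSO.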

[7] = target: human Protein Tyrosine Phosphatase Receptor Type M (PTPRM), PTPRM (gene 5797) (UniProt P28827); test: NVS_ENZ_hPTPRM: NovaScreen (NVS) Enzymatic Assay for human Protein Tyrosine Phosphatase Receptor Type M (PTPRM) (AID 2283215)
human Protein Tyrosine Phosphatase Receptor Type M (PTPRM), PTPRM (gene 5797), sequence (P28827 whole entry, looked up): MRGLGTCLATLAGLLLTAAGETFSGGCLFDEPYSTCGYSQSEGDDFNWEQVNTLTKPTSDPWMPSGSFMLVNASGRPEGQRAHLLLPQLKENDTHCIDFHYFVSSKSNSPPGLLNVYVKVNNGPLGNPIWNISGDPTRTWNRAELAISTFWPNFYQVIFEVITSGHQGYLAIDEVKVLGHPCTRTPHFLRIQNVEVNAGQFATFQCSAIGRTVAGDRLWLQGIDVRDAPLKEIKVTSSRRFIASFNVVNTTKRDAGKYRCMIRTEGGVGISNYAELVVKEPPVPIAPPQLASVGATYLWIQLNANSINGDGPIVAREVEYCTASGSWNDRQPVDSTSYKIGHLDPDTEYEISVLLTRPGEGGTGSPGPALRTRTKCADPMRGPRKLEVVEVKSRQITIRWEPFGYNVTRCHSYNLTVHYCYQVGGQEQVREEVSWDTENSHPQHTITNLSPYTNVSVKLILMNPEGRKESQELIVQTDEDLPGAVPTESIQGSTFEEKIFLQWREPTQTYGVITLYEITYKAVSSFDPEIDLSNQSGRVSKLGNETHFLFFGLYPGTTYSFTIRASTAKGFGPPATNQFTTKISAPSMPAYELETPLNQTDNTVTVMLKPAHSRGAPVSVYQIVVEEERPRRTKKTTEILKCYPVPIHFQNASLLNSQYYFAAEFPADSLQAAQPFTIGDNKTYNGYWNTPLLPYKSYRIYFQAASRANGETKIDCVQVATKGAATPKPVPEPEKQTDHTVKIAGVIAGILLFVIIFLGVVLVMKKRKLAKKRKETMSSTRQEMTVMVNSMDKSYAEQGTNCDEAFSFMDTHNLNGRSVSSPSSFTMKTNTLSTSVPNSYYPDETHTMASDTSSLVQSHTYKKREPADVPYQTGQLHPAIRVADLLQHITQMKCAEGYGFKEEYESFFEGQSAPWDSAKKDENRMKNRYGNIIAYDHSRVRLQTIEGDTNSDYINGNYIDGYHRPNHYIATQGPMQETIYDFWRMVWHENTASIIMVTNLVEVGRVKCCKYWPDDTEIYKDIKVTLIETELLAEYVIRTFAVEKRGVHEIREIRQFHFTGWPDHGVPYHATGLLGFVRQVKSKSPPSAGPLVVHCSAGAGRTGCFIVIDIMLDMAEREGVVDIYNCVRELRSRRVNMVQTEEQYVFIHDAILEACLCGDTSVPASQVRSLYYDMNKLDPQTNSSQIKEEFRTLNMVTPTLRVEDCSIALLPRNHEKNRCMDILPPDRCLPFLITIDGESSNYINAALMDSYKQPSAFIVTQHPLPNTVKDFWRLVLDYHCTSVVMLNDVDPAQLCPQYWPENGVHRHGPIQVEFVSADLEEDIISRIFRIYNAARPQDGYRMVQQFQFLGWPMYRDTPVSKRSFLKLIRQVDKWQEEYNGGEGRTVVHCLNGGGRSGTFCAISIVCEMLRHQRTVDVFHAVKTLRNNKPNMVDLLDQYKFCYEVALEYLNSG
Method in brief: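 Cell-free recombinant PTPRM with fluorogenic substrate; product separated from substrate by electrophoretic mobility shift and read by fluorescence, 1.33 h after dosing. Primary screen single concentration (25 uM) in duplicate; actives retested in concentration series; loss of signal versus DMSO.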

[8] = target: human Sirtuin 1 (SIRT1), SIRT1 (gene 23411) (UniProt Q96EB6); test: NVS_ENZ_hSIRT1: NovaScreen (NVS) Enzymatic Assay for human Sirtuin 1 (SIRT1) (AID 2283219)
Method in brief: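 Cell-free recombinant SIRT1 with a fluorescent substrate; substrate and product separated by electrophoretic mobility shift and read by fluorescence intensity, 1 h after dosing. Primary screen at 25 uM in duplicate; hits re-run in concentration-response up to 50 uM, relative to DMSO.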

[9] = target: human SRC Proto-Oncogene, Non-receptor Tyrosine Kinase (SRC), SRC (gene 6714) (UniProt P12931); test: NVS_ENZ_hSRC: NovaScreen (NVS) Enzymatic Assay for human SRC Proto-Oncogene, Non-receptor Tyrosine Kinase (SRC) (AID 2283223)
Method in brief: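 Cell-free kinase activity assay with fluorescent substrate, product separated by electrophoretic mobility shift, read 1 h after dosing. Duplicate single point at 25 uM, then concentration-response up to 50 uM; loss of signal versus DMSO.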

[10] = target: human Tropomyosin Receptor Kinase A (TRKA), NTRK1 (gene 4914) (UniProt P04629); test: NVS_ENZ_hTrkA: NovaScreen (NVS) Enzymatic Assay for human Tropomyosin Receptor Kinase A (TRKA) (AID 2283224)
Method in brief: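 Recombinant human TrkA activity read after 1 h by fluorescence with electrophoretic mobility shift separating substrate and product. Primary screen in duplicate at 25 uM; actives were rerun in concentration-response up to 50 uM. Loss of signal versus DMSO.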

[11] = target: human Tyrosine Protein Kinase Receptor Tie-2 (Tie2), TEK (gene 7010) (UniProt Q02763); test: NVS_ENZ_hTie2: NovaScreen (NVS) Enzymatic Assay for human Tyrosine Protein Kinase Receptor Tie-2 (Tie2) (AID 2283225)
human Tyrosine Protein Kinase Receptor Tie-2 (Tie2), TEK (gene 7010), sequence (Q02763 whole entry, looked up): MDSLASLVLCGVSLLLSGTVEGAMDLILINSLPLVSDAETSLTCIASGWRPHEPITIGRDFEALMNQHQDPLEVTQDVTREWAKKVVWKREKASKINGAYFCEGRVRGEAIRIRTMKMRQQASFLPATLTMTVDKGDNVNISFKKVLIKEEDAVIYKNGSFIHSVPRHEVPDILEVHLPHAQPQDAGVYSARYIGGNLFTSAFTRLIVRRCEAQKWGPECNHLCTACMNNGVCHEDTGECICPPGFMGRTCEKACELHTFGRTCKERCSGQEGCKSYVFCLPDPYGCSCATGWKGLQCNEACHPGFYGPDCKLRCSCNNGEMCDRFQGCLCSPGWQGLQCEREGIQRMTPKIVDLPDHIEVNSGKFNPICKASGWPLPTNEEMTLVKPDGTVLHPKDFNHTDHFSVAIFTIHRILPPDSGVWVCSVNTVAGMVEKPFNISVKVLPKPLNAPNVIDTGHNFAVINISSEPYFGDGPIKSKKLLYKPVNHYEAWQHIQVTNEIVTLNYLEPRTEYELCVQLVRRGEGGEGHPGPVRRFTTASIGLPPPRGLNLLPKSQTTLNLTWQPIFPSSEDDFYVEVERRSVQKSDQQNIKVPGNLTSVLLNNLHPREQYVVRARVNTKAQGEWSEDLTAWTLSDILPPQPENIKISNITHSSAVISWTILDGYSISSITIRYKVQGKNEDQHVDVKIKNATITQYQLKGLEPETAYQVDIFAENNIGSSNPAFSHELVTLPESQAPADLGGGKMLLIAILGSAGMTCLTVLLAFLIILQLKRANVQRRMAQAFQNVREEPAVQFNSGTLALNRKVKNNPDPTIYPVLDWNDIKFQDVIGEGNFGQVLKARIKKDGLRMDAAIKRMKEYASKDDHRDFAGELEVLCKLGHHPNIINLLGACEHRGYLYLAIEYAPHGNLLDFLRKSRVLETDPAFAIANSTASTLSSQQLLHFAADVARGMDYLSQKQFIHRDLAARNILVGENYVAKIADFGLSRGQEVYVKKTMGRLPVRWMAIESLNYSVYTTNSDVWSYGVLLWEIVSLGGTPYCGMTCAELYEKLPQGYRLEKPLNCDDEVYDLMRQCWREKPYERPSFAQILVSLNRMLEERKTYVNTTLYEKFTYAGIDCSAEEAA
Method in brief: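 Recombinant human Tie2 kinase activity was read cell-free by fluorescence with electrophoretic mobility shift, 1 hour after dosing. The screen used 25 uM in duplicate, then concentration-response up to 50 uM. Signal loss was scored against DMSO.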

[12] = target: human Vascular Endothelial Growth Factor Receptor 3 (VEGFR3), FLT4 (gene 2324) (UniProt P35916); test: NVS_ENZ_hVEGFR3: NovaScreen (NVS) Enzymatic Assay for human Vascular Endothelial Growth Factor Receptor 3 (VEGFR3) (AID 2283229)
human Vascular Endothelial Growth Factor Receptor 3 (VEGFR3), FLT4 (gene 2324), sequence (P35916 whole entry, looked up): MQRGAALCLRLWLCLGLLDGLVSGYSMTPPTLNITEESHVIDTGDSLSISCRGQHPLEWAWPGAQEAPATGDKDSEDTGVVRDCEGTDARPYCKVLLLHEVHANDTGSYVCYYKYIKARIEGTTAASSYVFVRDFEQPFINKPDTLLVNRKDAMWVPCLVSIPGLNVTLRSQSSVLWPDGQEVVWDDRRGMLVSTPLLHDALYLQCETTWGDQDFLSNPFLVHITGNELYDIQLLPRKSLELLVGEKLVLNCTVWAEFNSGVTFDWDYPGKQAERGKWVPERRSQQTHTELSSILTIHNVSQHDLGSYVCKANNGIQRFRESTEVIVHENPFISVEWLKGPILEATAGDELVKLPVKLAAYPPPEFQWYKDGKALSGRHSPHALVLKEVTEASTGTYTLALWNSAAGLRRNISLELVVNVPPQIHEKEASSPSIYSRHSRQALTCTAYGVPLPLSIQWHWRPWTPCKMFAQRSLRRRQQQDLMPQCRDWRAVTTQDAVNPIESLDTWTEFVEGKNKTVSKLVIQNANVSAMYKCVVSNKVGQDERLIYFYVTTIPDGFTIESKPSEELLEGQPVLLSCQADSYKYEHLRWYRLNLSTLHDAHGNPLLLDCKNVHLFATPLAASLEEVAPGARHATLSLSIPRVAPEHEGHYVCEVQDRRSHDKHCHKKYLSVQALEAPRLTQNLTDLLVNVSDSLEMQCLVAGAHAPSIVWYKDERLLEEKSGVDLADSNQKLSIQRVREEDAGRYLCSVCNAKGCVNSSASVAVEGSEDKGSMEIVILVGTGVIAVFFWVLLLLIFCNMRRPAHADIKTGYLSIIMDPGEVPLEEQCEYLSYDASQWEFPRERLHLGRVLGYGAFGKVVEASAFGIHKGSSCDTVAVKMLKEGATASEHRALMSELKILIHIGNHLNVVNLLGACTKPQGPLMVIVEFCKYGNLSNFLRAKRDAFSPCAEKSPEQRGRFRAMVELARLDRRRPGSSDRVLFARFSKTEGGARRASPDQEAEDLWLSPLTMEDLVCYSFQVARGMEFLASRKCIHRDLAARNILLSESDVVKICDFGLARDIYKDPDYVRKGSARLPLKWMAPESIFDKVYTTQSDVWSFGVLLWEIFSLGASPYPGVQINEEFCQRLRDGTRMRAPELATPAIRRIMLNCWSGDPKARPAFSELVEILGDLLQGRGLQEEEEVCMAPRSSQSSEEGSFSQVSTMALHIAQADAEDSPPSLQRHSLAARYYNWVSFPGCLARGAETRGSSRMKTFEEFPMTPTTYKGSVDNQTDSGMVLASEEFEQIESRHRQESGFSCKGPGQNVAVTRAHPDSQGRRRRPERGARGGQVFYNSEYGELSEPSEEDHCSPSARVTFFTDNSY
Method in brief: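 Cell-free recombinant VEGFR3 kinase reaction with fluorescent substrate, read 1 h after dosing by electrophoretic mobility shift separation of substrate and product. Single-concentration duplicate screen at 25 uM, then concentration-response up to 50 uM; loss of activity versus DMSO.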

[13] = target: Tyrosine-protein phosphatase non-receptor type 12 (Homo sapiens) (UniProt Q05209); test: NVS_ENZ_hPTPN12: NovaScreen (NVS) Enzymatic Assay for human Protein Tyrosine Phosphatase Non-receptor Type 12 (PTPN12) (AID 2283204)
Method in brief: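 Single-concentration duplicates (25 uM) preceded singleton concentration-response up to 50 uM for chemicals passing threshold. Cell-free recombinant PTPN12 activity was read 1.33 h after dosing via fluorescence after mobility-shift separation; loss of signal versus DMSO.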

[14] = target: human Protein Tyrosine Phosphatase Receptor Type F (PTPRF), PTPRF (gene 5792) (UniProt P10586); test: NVS_ENZ_hPTPRF: NovaScreen (NVS) Enzymatic Assay for human Protein Tyrosine Phosphatase Receptor Type F (PTPRF) (AID 2283213)
Method in brief: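 Cell-free fluorescence enzyme assay with recombinant protein and substrate; product separated by electrophoretic mobility shift. Read 1 h after dosing, single 25 uM duplicate screen, then concentration-response up to 50 uM; loss of signal vs DMSO.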

[15] = target: human Raf-1 Proto-Oncogene, serine/threonine Kinase (RAF1), RAF1 (gene 5894) (UniProt P04049); test: NVS_ENZ_hRAF1: NovaScreen (NVS) Enzymatic Assay for human Raf-1 Proto-Oncogene, serine/threonine Kinase (RAF1) (AID 2283216)
Method in brief: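 Cell-free recombinant kinase with specific fluorescent substrate, product separated by electrophoretic mobility shift; read 1 h after dosing. Primary screen at 25 uM in duplicate; hits then run in concentration-response up to 50 uM, fitted as loss of signal versus DMSO.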

[16] = target: human Sirtuin 2 (SIRT2), SIRT2 (gene 22933) (UniProt Q8IXJ6); test: NVS_ENZ_hSIRT2: NovaScreen (NVS) Enzymatic Assay for human Sirtuin 2 (SIRT2) (AID 2283217)
Method in brief: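 Cell-free recombinant human SIRT2, fluorescent substrate with product separated by electrophoretic mobility shift, 1 hr. Screened in duplicate at 25 uM; hits rerun singly in concentration-response up to 50 uM, relative to DMSO.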

[17] = target: human Vascular Endothelial Growth Factor Receptor 1 (VEGFR1), FLT1 (gene 2321) (UniProt P17948); test: NVS_ENZ_hVEGFR1: NovaScreen (NVS) Enzymatic Assay for human Vascular Endothelial Growth Factor Receptor 1 (VEGFR1) (AID 2283226)
Method in brief: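 Cell-free assay of recombinant human VEGFR1 kinase with substrate, measured 1 h after dosing; fluorescence with electrophoretic mobility-shift separation of substrate and product, referenced to DMSO; primary screen at 25 uM in duplicate, actives then run in concentration series.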

[18] = target: rabbit Imidazoline 2 Central (I2C), CKB (gene 100009085) (UniProt P00567); test: NVS_ENZ_rabI2C: NovaScreen (NVS) Enzymatic Assay for rabbit Imidazoline 2 Central (I2C) (AID 2283228)
Method in brief: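 Rabbit brain membranes, cell-free; readout by filter-based scintillation counting 1.5 hours after dosing, loss of signal vs DMSO. Initial duplicate test at 25 uM, then concentration-response with 50 uM top concentration.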

O=C1CCCO1
outcome [1]: inactive
outcome [2]: inactive

CC(C)(C)OOC(=O)c1ccccc1
outcome [2]: inactive

CCCCCOC(=O)c1ccccc1C(=O)OCCCCC
outcome [3]: inactive

CN(C)[C@@H]1C(=O)C(C(N)=O)=C(O)[C@@]2(O)C(=O)C3=C(O)c4c(O)cccc4[C@@](C)(O)[C@H]3C[C@@H]12
AC50 [2]: 25 µM (active)

ClC1=C(Cl)[C@]2(Cl)[C@H]3[C@H]([C@@H]4C=C[C@H]3C4)[C@@]1(Cl)C2(Cl)Cl
outcome [3]: inactive

CCNS(=O)(=O)C(F)(F)C(F)(F)C(F)(F)C(F)(F)C(F)(F)C(F)(F)C(F)(F)C(F)(F)F
outcome [4]: inactive
outcome [1]: inactive
outcome [5]: inactive
outcome [6]: inactive
outcome [3]: inactive
outcome [7]: inactive
outcome [8]: inactive
outcome [9]: inactive
outcome [10]: inactive
outcome [11]: inactive
outcome [12]: inactive

C[N+](C)(C)CC1CO1 (stereo unspecified)
outcome [2]: inactive

Nc1ccc(Oc2ccc(N)cc2)cc1
outcome [3]: inactive
AC50 [2]: 17 µM (active)

OCCCBr
AC50 [13]: 25 µM (active)
outcome [2]: inactive
AC50 [7]: 13 µM (active)

Oc1ccc2ccc3cccc4ccc1c2c34
AC50 [13]: 1.22 µM (active)
AC50 [3]: 1.44 µM (active)
AC50 [14]: 16.5 µM (active)
AC50 [11]: 13.6 µM (active)

Clc1ccc(C(c2ccc(Cl)cc2)C(Cl)Cl)cc1
outcome [2]: inactive

c1ccc2c(c1)oc1ccccc12
outcome [5]: inactive
outcome [2]: inactive
outcome [7]: inactive

O=Cc1ccco1
AC50 [1]: 0.13 µM (active)

CCN(CC)N=O
outcome [13]: inactive
outcome [3]: inactive
outcome [14]: inactive
outcome [7]: inactive
outcome [15]: inactive
outcome [16]: inactive
outcome [11]: inactive
outcome [17]: inactive

CO[C@@H]1[C@H](OC(=O)NC(=O)CCl)CC[C@]2(CO2)[C@H]1[C@@]1(C)O[C@@H]1CC=C(C)C
outcome [13]: inactive

CC(C)(C)OOC(C)(C)CCC(C)(C)OOC(C)(C)C
AC50 [2]: 39 µM (active)

Cn1cc(-c2ccccc2)c(=O)c(-c2cccc(C(F)(F)F)c2)c1
outcome [4]: inactive
AC50 [5]: 0.115 µM (active)

Clc1ccc(C(c2ccc(Cl)cc2)C(Cl)(Cl)Cl)cc1
outcome [5]: inactive
outcome [3]: inactive
outcome [2]: inactive
AC50 [8]: 25 µM (active)

CN(C)c1ccc(C(=O)c2ccc(N(C)C)cc2)cc1
AC50 [3]: 41.7 µM (active)
outcome [18]: inactive

O=P(OCCCl)(OCCCl)OCCCl
outcome [2]: inactive

CCC(C)c1ccc(O)cc1 (stereo unspecified)
outcome [2]: inactive

CC(C)(OOC(C)(C)c1ccccc1)c1ccccc1
outcome [2]: inactive

CCN(CC)CCO
outcome [3]: inactive

O=[N+]([O-])c1ccc(Oc2ccc(Cl)cc2Cl)cc1
outcome [2]: inactive

c1ccc(C2CO2)cc1 (stereo unspecified)
outcome [2]: inactive

C[C@]12C=CC3=C4CCC(=O)C=C4CC[C@H]3[C@@H]1CC[C@@H]2O
outcome [15]: inactive

N#CC(Br)Br
outcome [15]: inactive

Cc1ccc(N=C=O)cc1N=C=O
AC50 [16]: 25 µM (active)

CCOC(=O)[C@]1(c2ccccc2)Oc2ccccc2[C@@H]1N
outcome [12]: inactive

COc1cc(C=O)cc2c1[C@H](COC(N)=O)[C@]1(OC(C)=O)ON2C[C@H]2[C@@H]1N2C(C)=O
outcome [12]: inactive
